This passage reports outcome and AC50 results from PubChem BioAssay (EPA / NIEHS).

Results filed as inconclusive are left out. Active and inactive are the calls of the source. Rule for the calls, unless noted: active = hit-call score of the fitted dose curve at least 0.9, where 1 is the maximum; inconclusive = response in the unintended direction; inactive = score below 0.9.

Assay [1] in a line: CCTE_Mundy_HCI_iCellGluta_NOG_NeuronCount: CCTE's Neurite Outgrowth Assay in iCellGluta cells for Neuron Count, Mundy Lab (AID 2284340).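 Note: cells fixed about 48 h after compound addition.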 The gist of the method:
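Neuron count read by automated high-content imaging of Hoechst 33342 and betaIII-tubulin/Alexa Fluor-488 labelling in human iPSC glutamatergic neurons. Activity fitted relative to DMSO.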

Read-out in assay [2]: Monokine induced gamma interferon (MIG), CXCL9 (gene 4283)
Nature of the assay: BSK_KF3CT_MIG: BioMAP Diversity Plus: KF3CT Assay for Monokine induced gamma interferon (MIG) Biomarker Activity (AID 2284248; active = hit-call score of the fitted dose curve at least 0.9, where 1 is the maximum; inactive = score below 0.9). The note with it: primary human keratinocytes with fibroblasts. The gist of the method:
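KF3CT system: keratinocyte/fibroblast co-culture, 24 h post-dose, MIG by ELISA; activity vs DMSO, positive fitting direction.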

Read-out in assay [3]: Collagen I, COL1A1 (gene 1277)
The assay is described as follows: BSK_hDFCGF_CollagenI: BioMAP Diversity Plus: hDFCGF Assay for Collagen I Biomarker Activity (AID 2284250; active = hit-call score of the fitted dose curve at least 0.9, where 1 is the maximum; inactive = score below 0.9). Conditions: primary human foreskin fibroblasts. The gist of the method: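 Collagen I ELISA, primary human foreskin fibroblasts, 24 h chemical exposure, DMSO = negative control/baseline, positive fitting direction.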

Assay [4] is described as follows: ATG_M_19_XSP2: Attagene TRANS-FACTORIAL Multi-Species (XSP2) HepG2 Assay for M32 Transcription Factor (Internal Marker) (AID 2283822). The gist of the method: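 Internal background marker in a multi-species nuclear receptor TRANS panel: transfected HepG2 cells exposed 24 h, with 3 nM 6-alpha-fluorotestosterone and 1.5 nM norgestrel present. Readout is RT-PCR of reporter transcripts resolved by capillary electrophoresis, gain-of-signal versus DMSO.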

The subject of assay [5] is zebrafish Estrogen Receptor (ER2b), gene 317733. The assay is described as follows: ATG_zfER2b_XSP2: Attagene TRANS-FACTORIAL Multi-Species (XSP2) HepG2 Assay for zebrafish Estrogen Receptor (ER2b) (AID 2283823).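 Note: fitted upward as reporter gain over DMSO so potency reflects activation.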 The gist of the method:
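Cells used were HepG2, transiently transfected with chimeric nuclear receptor-Gal4 reporter units. After 24 h of chemical treatment, reporter transcripts were amplified by RT-PCR, labelled and sized by capillary electrophoresis, with induction analysed relative to DMSO.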

Assay [6] is described as follows: ATG_M_32_XSP2: Attagene TRANS-FACTORIAL Multi-Species (XSP2) HepG2 Assay for M19 Transcription Factor (Internal Marker) (AID 2283826). The gist of the method: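 Transfected HepG2 (multiplexed GAL4-UAS reporters), 24 h chemical exposure, 3 nM 6-alpha-fluorotestosterone + 1.5 nM norgestrel added. RNA → oligo(dT) RT → PCR → 6-FAM primer extension → HpaI cut → CE. Fitted upward vs DMSO.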

In assay [7] the target is Nuclear receptor subfamily 1 group I member 2 (Mus musculus) (UniProt O54915). Nature of the assay: ATG_mPXR_XSP2: Attagene TRANS-FACTORIAL Multi-Species (XSP1) HepG2 Assay for mouse Pregnane X Receptor (PXR) (AID 2283831). The gist of the method: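 Reporter transcripts were quantified by RT-PCR, FAM primer extension, HpaI digestion and capillary electrophoresis after 24 h of chemical exposure in transiently transfected HepG2 cells carrying chimeric receptor-GAL4 constructs; DMSO served as baseline.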
Nuclear receptor subfamily 1 group I member 2 (Mus musculus), sequence (O54915 whole entry, looked up, the tested form may be a part): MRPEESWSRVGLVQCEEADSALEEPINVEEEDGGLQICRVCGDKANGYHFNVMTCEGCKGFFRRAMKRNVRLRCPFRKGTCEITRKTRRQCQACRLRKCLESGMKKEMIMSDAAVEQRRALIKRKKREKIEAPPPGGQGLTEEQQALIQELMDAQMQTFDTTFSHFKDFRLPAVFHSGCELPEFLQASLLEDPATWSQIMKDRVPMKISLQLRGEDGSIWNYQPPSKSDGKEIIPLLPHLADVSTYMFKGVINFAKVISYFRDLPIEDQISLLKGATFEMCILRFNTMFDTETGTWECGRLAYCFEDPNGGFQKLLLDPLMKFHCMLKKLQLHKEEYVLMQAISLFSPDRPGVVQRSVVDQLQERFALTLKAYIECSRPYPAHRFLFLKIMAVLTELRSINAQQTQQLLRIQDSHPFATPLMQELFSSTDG

For assay [8], the target named is zebrafish Thyroid Hormone Receptor alpha (TRa), thraa (gene 30670) (UniProt Q98867). Nature of the assay: ATG_zfTRa_XSP2: Attagene TRANS-FACTORIAL Multi-Species (XSP1) HepG2 Assay for zebrafish Thyroid Hormone Receptor alpha (TRa) (AID 2283832).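 Note: actives raise zebrafish TRa-Gal4 reporter transcript above DMSO baseline.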 The gist of the method: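 HepG2, transient MRTU transfection, exogenous NR-Gal4 chimeras; 24 h dosing; mRNA readout via RT-PCR/CE fluorescence; positive direction vs DMSO.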
zebrafish Thyroid Hormone Receptor alpha (TRa), thraa (gene 30670), sequence (Q98867 whole entry, looked up, the tested form may be a part): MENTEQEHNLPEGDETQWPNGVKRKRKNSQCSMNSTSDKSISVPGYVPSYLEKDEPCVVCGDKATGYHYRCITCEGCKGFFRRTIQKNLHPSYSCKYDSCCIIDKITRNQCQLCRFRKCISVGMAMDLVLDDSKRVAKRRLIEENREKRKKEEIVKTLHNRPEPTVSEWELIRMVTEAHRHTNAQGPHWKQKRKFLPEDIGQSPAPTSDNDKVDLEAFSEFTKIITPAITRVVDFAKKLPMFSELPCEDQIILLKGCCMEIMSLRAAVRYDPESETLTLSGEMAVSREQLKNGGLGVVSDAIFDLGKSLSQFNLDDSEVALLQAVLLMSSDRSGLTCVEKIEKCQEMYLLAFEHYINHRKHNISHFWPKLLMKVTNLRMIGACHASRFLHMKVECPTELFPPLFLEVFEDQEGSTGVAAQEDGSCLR

Assay [9] has as its target human Thyroid hormone Receptor beta (TRb), THRB (gene 7068) (UniProt P10828). Nature of the assay: ATG_hTRb_XSP2: Attagene TRANS-FACTORIAL Multi-Species (XSP2) HepG2 Assay for human Thyroid hormone Receptor beta (TRb) (AID 2283840).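 Note: actives raise reporter mRNA so potency reflects agonist-like gain of signal.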 The gist of the method:
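Transient transfection of human HepG2 with multi-species NR-Gal4/GAL4-UAS reporter constructs; 24 h compound treatment; RNA isolation, reverse transcription, PCR and HpaI digest; capillary electrophoresis of labeled fragments; activity fitted upward versus DMSO.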

The target of assay [10] is human Vascular Endothelial Growth Factor Receptor 3 (VEGFR3), FLT4 (gene 2324) (UniProt P35916). The assay is described as follows: NVS_ENZ_hVEGFR3: NovaScreen (NVS) Enzymatic Assay for human Vascular Endothelial Growth Factor Receptor 3 (VEGFR3) (AID 2283229). The gist of the method: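 Chemicals first run in duplicate at 25 uM, with actives re-tested in concentration series to a top of 50 uM. Recombinant VEGFR3 activity measured after 1 h via fluorescence with mobility-shift product separation; inhibition fitted relative to DMSO.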
human Vascular Endothelial Growth Factor Receptor 3 (VEGFR3), FLT4 (gene 2324), sequence (P35916 whole entry, looked up): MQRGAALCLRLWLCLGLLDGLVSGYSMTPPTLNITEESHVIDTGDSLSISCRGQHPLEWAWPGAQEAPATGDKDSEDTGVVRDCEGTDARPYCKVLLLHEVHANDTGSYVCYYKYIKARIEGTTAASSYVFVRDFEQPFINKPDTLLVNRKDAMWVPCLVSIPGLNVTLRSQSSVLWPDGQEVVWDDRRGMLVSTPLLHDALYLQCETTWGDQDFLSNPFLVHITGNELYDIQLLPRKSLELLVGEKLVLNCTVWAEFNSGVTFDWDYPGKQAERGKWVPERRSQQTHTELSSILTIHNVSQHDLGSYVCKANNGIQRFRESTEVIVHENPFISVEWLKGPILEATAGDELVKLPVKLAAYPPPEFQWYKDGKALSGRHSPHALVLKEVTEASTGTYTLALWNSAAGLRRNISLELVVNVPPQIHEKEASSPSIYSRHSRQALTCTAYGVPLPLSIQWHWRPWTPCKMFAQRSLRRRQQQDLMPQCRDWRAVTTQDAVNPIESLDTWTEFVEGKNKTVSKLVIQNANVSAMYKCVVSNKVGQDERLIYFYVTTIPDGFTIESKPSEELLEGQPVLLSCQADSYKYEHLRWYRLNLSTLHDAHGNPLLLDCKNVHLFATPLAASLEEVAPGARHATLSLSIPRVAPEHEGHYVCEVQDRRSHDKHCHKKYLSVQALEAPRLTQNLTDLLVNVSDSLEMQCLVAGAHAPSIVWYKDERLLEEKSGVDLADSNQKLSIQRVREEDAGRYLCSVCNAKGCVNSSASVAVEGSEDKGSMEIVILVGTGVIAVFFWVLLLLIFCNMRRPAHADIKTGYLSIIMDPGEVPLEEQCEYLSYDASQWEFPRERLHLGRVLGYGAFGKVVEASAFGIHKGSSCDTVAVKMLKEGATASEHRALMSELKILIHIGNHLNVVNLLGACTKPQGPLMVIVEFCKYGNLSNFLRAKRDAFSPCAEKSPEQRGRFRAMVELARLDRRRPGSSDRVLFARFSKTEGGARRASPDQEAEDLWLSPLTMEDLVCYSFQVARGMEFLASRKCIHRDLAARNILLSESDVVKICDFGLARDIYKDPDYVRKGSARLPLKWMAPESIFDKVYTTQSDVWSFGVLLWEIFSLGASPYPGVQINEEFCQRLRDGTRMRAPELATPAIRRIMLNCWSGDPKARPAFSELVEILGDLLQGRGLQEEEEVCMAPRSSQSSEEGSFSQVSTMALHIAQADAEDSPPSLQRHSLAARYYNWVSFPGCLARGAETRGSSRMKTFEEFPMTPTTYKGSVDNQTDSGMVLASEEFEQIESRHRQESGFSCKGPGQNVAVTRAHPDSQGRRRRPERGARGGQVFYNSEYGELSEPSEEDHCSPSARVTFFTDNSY

The next assay has as its system IYD (gene 389434). Nature of the assay: CCTE_GLTED_hIYD: CCTE's human Iodotyrosine Deiodinase (xIYD) Inhibition Assay, Great Lakes Toxicology and Ecology Division (GLTED) Lab (AID 2284317).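 Note: cell-free human IYD enzyme made in baculovirus insect cells; iodide freed from monoiodotyrosine measured by cerium arsenite color change at 420 nm.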 The gist of the method:
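Deiodination of MIT by insect-cell-produced human IYD is measured after a 3 h incubation with test chemical. Free iodide passes through a Dowex column and accelerates Sandell-Kolthoff Ce4+ reduction, read at 420 nm; run in triplicate.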

Assay [11] concerns the target human Dual Specificity Protein Phosphatase 3 (DUSP3), DUSP3 (gene 1845) (UniProt P51452). The assay is described as follows: NVS_ENZ_hDUSP3: NovaScreen (NVS) Enzymatic Assay for human Dual Specificity Protein Phosphatase 3 (DUSP3) (AID 2283152). The gist of the method: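 Cell-free fluorescence-intensity enzyme activity assay with recombinant protein and substrate; loss of signal fitted relative to DMSO baseline. Primary screen in duplicate at 25 uM, actives then run in concentration series; measured 0 h after dosing.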

Assay [12] deals with human Thromboxane A2 Receptor (TXA2), TBXA2R (gene 6915) (UniProt P21731). The assay is described as follows: NVS_GPCR_hTXA2: NovaScreen (NVS) G Protein-Coupled Receptor Assay for human Thromboxane A2 Receptor (TXA2) (AID 2283282).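 Note: actives reduce bound radioligand signal relative to DMSO baseline.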 The gist of the method:
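Human platelet-derived receptor preparation incubated with test chemical and radiolabelled ligand for 1 hour, cell-free. Bound label was separated by filtration and counted; displacement relative to DMSO controls gave activity, screened at 25 uM, then titrated.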

A short description of assay [13]: STM_H9_OrnCyssISnorm_ratio: Stemina devTOX quickPredict H9 human embryonic stem cell (hESC)-based Assay for Ornithine (ORN):Cystine (CYSS) Ratio (AID 2283714). The gist of the method: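 Ratio of internal-standard-normalized ornithine to cystine, measured by UPLC-HRMS in spent media from the last 24 h. H9 cells kept pluripotent, dosed 72 h with daily media and compound renewal; DMSO 0.1% serves as baseline.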

A short description of assay [14]: STM_H9_NormalizedViability: Cytotoxicity Assessment at 120 hours in the Stemina devTOX quickPredict H9 human embryonic stem cell (hESC)-based Assay (AID 2283784). The gist of the method: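 Viability of the cell layer was taken from live-cell protease cleavage of a fluorogenic substrate after compound exposure of undifferentiated H9 stem cells, with replenishment each 24h. Fluorescence was normalized to vehicle (0.1% DMSO).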

The nature of assay [15]: CCTE_Mundy_HCI_Cortical_NOG_NeuronCount: CCTE's Neurite Outgrowth Assay in rat cortical cells for Neuron Count, Mundy Lab (AID 2284236).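 Note: neurons counted by imaging betaIII-tubulin and Hoechst stained cortical cells; cells exposed to compound for about 48 hours before fixation.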 The gist of the method: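 Read-out: neuron number by high-content imaging of betaIII-tubulin (Alexa Fluor-488) and Hoechst-labelled rat primary cortical cells.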
Assay [16] deals with human CYP2D6, CYP2D6 (gene 1565) (UniProt P10635). The assay is described as follows: NVS_ADME_hCYP2D6: NovaScreen (NVS) CYP450-related Enzyme Activity (ADME) Assay for human CYP2D6 (AID 2283107). The gist of the method:
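Insect-cell recombinant enzyme + fluorogenic substrate, cell-free; 1 h incubation; fluorescence intensity readout. Acetonitrile = neg. ctrl/baseline. Single-point 10 uM, duplicate; follow-up concentration series.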

In the next assay the test system is rat CYP3A1, gene 25642. The assay is described as follows: NVS_ADME_rCYP3A1: NovaScreen (NVS) CYP450-related Enzyme Activity (ADME) Assay for rat CYP3A1 (AID 2283126). The gist of the method:
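Compounds went first at 10 uM duplicate, then to series with 20 uM maximum. Fluorescence from substrate turnover by the recombinant enzyme was measured 0.5 h post-dosing, inhibition scored against acetonitrile vehicle.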

The target of assay [17] is human Beta-secretase (BACE), BACE1 (gene 23621) (UniProt P56817). Nature of the assay: NVS_ENZ_hBACE: NovaScreen (NVS) Enzymatic Assay for human Beta-secretase (BACE) (AID 2283140).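 Note: hits are inhibitors that reduce fluorescent substrate signal versus DMSO.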 The gist of the method: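 Fluorescence intensity read-out of protease activity defines this endpoint; signal loss relative to DMSO baseline marks inhibition. Recombinant enzyme from SF9 cells, cell-free format, 1 h exposure. Single-concentration duplicate screen (25 uM) precedes concentration-series follow-up.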
human Beta-secretase (BACE), BACE1 (gene 23621), sequence (P56817 whole entry, looked up): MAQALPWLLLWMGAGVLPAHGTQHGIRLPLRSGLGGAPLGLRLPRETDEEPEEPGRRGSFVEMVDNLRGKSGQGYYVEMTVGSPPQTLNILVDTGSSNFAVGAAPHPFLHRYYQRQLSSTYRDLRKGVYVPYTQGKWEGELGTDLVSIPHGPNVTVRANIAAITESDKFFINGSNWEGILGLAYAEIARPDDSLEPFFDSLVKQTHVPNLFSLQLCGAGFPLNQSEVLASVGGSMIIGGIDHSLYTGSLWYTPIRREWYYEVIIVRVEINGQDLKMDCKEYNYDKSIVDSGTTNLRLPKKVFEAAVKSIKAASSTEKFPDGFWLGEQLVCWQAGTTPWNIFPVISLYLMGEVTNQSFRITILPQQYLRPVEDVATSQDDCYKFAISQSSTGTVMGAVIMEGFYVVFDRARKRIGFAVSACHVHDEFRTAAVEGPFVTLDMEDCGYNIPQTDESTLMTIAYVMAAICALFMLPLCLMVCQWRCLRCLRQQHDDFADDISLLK

The target of assay [18] is rat Gamma-Aminobutyric Acid Type A Receptor BDZ, alpha 6 site (GABARa6), Gabra6 (gene 29708) (UniProt P30191). Nature of the assay: NVS_LGIC_rGABARa6: NovaScreen (NVS) Ligand-Gated Ion Channel Assay for rat Gamma-Aminobutyric Acid Type A Receptor BDZ, alpha 6 site (GABARa6) (AID 2283339). The gist of the method:
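Actives from a 25 uM duplicate screen were retested in concentration series (max 50 uM). Specific radioligand displacement from rat cerebellar membranes was counted by filter-based scintillation at 1 h; DMSO served as baseline.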

human Dual Specificity Protein Phosphatase 3 (DUSP3), DUSP3 (gene 1845), sequence (P51452 whole entry, looked up): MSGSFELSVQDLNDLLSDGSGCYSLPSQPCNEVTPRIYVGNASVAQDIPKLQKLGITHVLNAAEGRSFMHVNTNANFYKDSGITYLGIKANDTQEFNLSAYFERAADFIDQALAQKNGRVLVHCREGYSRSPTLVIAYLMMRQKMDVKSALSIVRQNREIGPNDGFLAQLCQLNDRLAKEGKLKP
human Thromboxane A2 Receptor (TXA2), TBXA2R (gene 6915), sequence (P21731 whole entry, looked up): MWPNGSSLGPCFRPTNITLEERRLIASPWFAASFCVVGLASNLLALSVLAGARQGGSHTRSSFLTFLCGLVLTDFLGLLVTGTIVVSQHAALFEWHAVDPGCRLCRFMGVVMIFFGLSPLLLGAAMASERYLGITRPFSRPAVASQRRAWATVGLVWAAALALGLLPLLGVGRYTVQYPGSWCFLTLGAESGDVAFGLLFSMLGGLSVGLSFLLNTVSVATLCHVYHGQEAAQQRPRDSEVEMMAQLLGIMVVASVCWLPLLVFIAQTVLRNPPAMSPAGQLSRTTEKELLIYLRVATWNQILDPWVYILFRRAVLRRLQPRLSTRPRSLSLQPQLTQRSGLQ
human Thyroid hormone Receptor beta (TRb), THRB (gene 7068), sequence (P10828 whole entry, looked up, the tested form may be a part): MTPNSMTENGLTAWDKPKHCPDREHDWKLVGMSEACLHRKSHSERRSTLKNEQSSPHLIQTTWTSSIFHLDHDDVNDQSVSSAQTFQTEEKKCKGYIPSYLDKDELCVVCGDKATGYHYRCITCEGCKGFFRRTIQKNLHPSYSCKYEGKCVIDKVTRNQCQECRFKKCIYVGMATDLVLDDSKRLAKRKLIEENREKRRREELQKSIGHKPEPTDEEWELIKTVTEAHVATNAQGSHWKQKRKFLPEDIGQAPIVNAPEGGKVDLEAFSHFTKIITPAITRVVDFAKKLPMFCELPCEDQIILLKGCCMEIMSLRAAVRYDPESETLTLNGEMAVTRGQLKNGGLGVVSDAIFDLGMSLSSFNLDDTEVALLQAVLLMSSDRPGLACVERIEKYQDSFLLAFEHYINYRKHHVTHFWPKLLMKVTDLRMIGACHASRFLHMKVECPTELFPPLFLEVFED
rat Gamma-Aminobutyric Acid Type A Receptor BDZ, alpha 6 site (GABARa6), Gabra6 (gene 29708), sequence (P30191 whole entry, looked up): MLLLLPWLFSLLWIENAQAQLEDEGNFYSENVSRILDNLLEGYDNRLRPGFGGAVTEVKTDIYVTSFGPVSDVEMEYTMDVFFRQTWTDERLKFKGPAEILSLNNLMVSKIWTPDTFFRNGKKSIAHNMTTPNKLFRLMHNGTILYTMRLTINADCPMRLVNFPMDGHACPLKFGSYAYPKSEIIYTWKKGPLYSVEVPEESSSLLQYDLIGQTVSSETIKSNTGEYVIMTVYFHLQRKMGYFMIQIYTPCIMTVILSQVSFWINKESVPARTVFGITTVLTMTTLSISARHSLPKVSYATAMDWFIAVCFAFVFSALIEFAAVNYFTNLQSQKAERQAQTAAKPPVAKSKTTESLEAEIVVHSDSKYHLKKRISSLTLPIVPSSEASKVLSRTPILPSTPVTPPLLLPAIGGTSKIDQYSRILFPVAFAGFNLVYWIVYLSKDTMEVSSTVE
human CYP2D6, CYP2D6 (gene 1565), sequence (P10635 whole entry, looked up): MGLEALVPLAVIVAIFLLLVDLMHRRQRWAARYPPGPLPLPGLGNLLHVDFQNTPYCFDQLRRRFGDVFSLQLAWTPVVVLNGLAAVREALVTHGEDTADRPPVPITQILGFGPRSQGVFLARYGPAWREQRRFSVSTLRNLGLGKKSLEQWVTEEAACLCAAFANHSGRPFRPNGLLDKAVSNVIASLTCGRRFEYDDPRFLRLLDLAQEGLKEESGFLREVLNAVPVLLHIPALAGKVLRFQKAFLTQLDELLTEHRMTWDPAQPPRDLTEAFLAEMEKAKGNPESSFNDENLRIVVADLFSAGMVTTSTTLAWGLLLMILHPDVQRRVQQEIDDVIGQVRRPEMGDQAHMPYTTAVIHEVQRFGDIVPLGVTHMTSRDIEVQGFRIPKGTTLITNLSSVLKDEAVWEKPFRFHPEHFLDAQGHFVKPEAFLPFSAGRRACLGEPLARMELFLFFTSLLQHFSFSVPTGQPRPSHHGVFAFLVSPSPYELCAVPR

On to `CNC(=N[N+](=O)[O-])NCC1CCOC1` (configuration not stated), for which the outcome in assay [1] was inactive.
On to `COc1ccc(CO)cc1`, for which the outcome in assay [2] and in assay [3] was inactive.
Regarding `CC(C)CCCCCCCOC(=O)c1ccccc1C(=O)OCCCCCCCC(C)C`, the molecule was called inactive in [4], in assay [5], in [6], in assay [8] and in assay [9]. Moreover, the AC50 in assay [7] is 1.52 µM (active).
For `O=[N+]([O-])c1ccc(Cl)cc1`, the molecule was classed as inactive in [10].
Turning to `CCCCCCCCCCCCCCCC[N+](C)(C)C`, in the assay on IYD (gene 389434), the AC50 was 38.7 µM (active).
On to `CC1OC(C)OC(C)O1` (configuration not stated), for which the call in [11] and in assay [12] was inactive.
For `CC(Cc1ccc(C(C)(C)C)cc1)CN1C[C@@H](C)O[C@@H](C)C1` (some centres not stated), in assay [10], the molecule was called inactive.
In the case of `Cc1ccc(OP(=O)(Oc2ccc(C)cc2)Oc2ccc(C)cc2)cc1` (tested in a mixture with another compound), the figures for the AC50 in assay [13] and in assay [15] were 61.9 µM (active) and 25.6 µM (active), respectively. Also, in assay [14], the result was inactive.
As to `CC1(C)[C@H](C(=O)O[C@H](C#N)c2cccc(Oc3ccccc3)c2)[C@@H]1C=C(Br)Br`, the half-maximal activity concentration (AC50) in assay [16] was 2.27 µM (active). Further, the outcome in the assay with rat CYP3A1, gene 25642 was “inactive”; in assay [15] it was “inactive”.
Take `O=c1c2ccccc2c(=O)c2c1cc(Cl)c1[nH]c3c([nH]c12)c(Cl)cc1c(=O)c2ccccc2c(=O)c13`: the AC50 is 12.4 µM (active) in [17] and 10 µM (active) in [13]. For the same molecule, the result in assay [14] was inactive.
On to `Nc1ccc(-c2ccc(N)c(N)c2)cc1N`, for which the AC50 is 4.48 µM (active) in assay [16], 10.2 µM (active) in [17] and 8.44 µM (active) in assay [11].
Consider `CC(=O)c1cc2c(cc1C)C(C)(C)C(C)CC2(C)C` (configuration not stated), for which the molecule was called inactive in assay [4], in [6], in [8] and in assay [9]. Moreover, the AC50 in assay [5] was 26.7 µM (active); in assay [7] it was 1.8 µM (active).
Turning to `C=COCCCl`, the molecule was called inactive in assay [18].
Regarding `C[C@]12CC[C@H](O)C[C@H]1CC[C@@H]1[C@@H]2C[C@@H](O)[C@]2(C)[C@@H](C3=CC(=O)OC3)CC[C@]12O`, in assay [18], the molecule was called inactive.
With `CCC1CCC(=O)O1` (configuration not stated), the molecule was called inactive with IYD (gene 389434).
Take `O=c1[nH]c(Cl)c(Cl)cc1Cl`: the AC50 in assay [12] was 0.631 µM (active).
As to `CCOC(=O)NC(=S)Nc1ccccc1NC(=S)NC(=O)OCC`, in the assay on rat CYP3A1, gene 25642, the AC50 is 1.53 µM (active).
